Test results as given in PubChem BioAssay (NCI).
Compounds without any hit were thinned out: in the full panel of roughly 83,000, 20% have a hit.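 For each line, cells grew in 96-well plates with the test compound present at a single concentration for 48 hours.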

Legend:
Test in all cases: NCI-60 one-dose screen, 48 h (100 = growth as untreated, 0 = no growth, -100 = all killed)
Details in all cases: 10 µM unless noted; active means growth percent below 10; inactive means the rest
DU-145 prostate = system: DU-145 prostate
K-562 leukemia = system: K-562 leukemia
MDA-MB-231 breast = system: MDA-MB-231 breast
RXF 393 renal = system: RXF 393 renal
SF-268 CNS = system: SF-268 CNS
SF-295 CNS = system: SF-295 CNS
SF-539 CNS = system: SF-539 CNS
UACC-257 melanoma = system: UACC-257 melanoma
M14 melanoma = system: M14 melanoma
HT29 colon = system: HT29 colon
SNB-19 CNS = system: SNB-19 CNS
U251 CNS = system: U251 CNS
PC-3 prostate = system: PC-3 prostate
SK-MEL-5 melanoma = system: SK-MEL-5 melanoma
LOX IMVI melanoma = system: LOX IMVI melanoma
SK-MEL-28 melanoma = system: SK-MEL-28 melanoma
HCT-15 colon = system: HCT-15 colon
SNB-75 CNS = system: SNB-75 CNS
UACC-62 melanoma = system: UACC-62 melanoma
MALME-3M melanoma = system: MALME-3M melanoma

Measured: growth

Oc1ccccc1/C=N/Nc1nc2ccccc2s1
inactive: DU-145 prostate 48% | K-562 leukemia 41% | MDA-MB-231 breast 37.7% | RXF 393 renal 86.3% | SF-268 CNS 32.3% | SF-295 CNS 27.9% | SF-539 CNS 44.6% | UACC-257 melanoma 58.7% | M14 melanoma 56.6% | HT29 colon 105% | SNB-19 CNS 51.4% | U251 CNS 45.3% | PC-3 prostate 34.6% | SK-MEL-5 melanoma 48.8% | LOX IMVI melanoma 37.2% | SK-MEL-28 melanoma 83.3%

CC(=O)Nc1ccc(S(=O)(=O)N/N=C\c2ccc(Cl)c(Cl)c2)cc1
inactive: DU-145 prostate 110% | K-562 leukemia 116% | MDA-MB-231 breast 110% | RXF 393 renal 123% | SF-268 CNS 100% | SF-295 CNS 108% | SF-539 CNS 111% | UACC-257 melanoma 103% | M14 melanoma 102% | HCT-15 colon 118% | HT29 colon 102% | SNB-75 CNS 81.7% | SNB-19 CNS 103% | U251 CNS 95.5% | PC-3 prostate 83.6% | SK-MEL-5 melanoma 104% | SK-MEL-28 melanoma 115%

Cc1ccc(C(=O)Nc2ccccc2N)cc1
inactive: DU-145 prostate 73.5% | K-562 leukemia 62.5% | MDA-MB-231 breast 69.7% | RXF 393 renal 84.6% | SF-268 CNS 69.6% | SF-295 CNS 62.5% | SF-539 CNS 68.1% | UACC-257 melanoma 68% | M14 melanoma 77.5% | HCT-15 colon 88% | SNB-75 CNS 82.8% | SNB-19 CNS 81.9% | U251 CNS 74.8% | PC-3 prostate 70.9% | UACC-62 melanoma 52.1% | LOX IMVI melanoma 89.5%

Cc1ccc(S(=O)(=O)N(c2ccc(Cl)cc2)c2ccc(Br)cc2C(=O)O)cc1
inactive: DU-145 prostate 117% | K-562 leukemia 107% | MDA-MB-231 breast 119% | RXF 393 renal 100% | SF-268 CNS 111% | SF-295 CNS 112% | SF-539 CNS 102% | UACC-257 melanoma 101% | M14 melanoma 117% | HCT-15 colon 100% | HT29 colon 107% | SNB-75 CNS 97.2% | SNB-19 CNS 99.9% | U251 CNS 95.8% | PC-3 prostate 96.7% | UACC-62 melanoma 105% | SK-MEL-28 melanoma 119%

COC(=O)c1cc(-c2ccc(C)cc2)n(C(=O)CSc2nc3sc(C(N)=O)c(C)c3c(=O)n2Cc2ccccc2)n1
inactive: DU-145 prostate 102% | K-562 leukemia 101% | RXF 393 renal 106% | SF-268 CNS 108% | SF-295 CNS 109% | SF-539 CNS 104% | UACC-257 melanoma 106% | M14 melanoma 102% | HCT-15 colon 98.1% | HT29 colon 115% | SNB-75 CNS 83.3% | U251 CNS 102% | PC-3 prostate 86.1% | SK-MEL-28 melanoma 112%

COc1ccc(Nc2[nH]n(C3=Nc4ccccc4Sc4ccccc43)c(=O)c2C#N)cc1
inactive: DU-145 prostate 67% | K-562 leukemia 51.9% | MDA-MB-231 breast 51.2% | RXF 393 renal 59.3% | SF-268 CNS 67.2% | SF-539 CNS 45.6% | UACC-257 melanoma 36.3% | M14 melanoma 55.9% | HCT-15 colon 49.3% | HT29 colon 68.7% | SNB-75 CNS 67.3% | SNB-19 CNS 73.5% | U251 CNS 67% | PC-3 prostate 41.4% | UACC-62 melanoma 32.8% | LOX IMVI melanoma 54.6% | SK-MEL-28 melanoma 64.7%

Clc1ccc(Nc2ccnc(N3CCN(c4ccnc5cc(Cl)ccc45)CC3)n2)cc1
inactive: DU-145 prostate 78.2% | K-562 leukemia 15.7% | MDA-MB-231 breast 33.8% | RXF 393 renal 62.6% | SF-268 CNS 57.3% | SF-295 CNS 18.8% | SF-539 CNS 62.2% | UACC-257 melanoma 81.7% | M14 melanoma 33.7% | HCT-15 colon 20.4% | HT29 colon 32.2% | SNB-19 CNS 58.2% | U251 CNS 51.9% | PC-3 prostate 37.7% | SK-MEL-28 melanoma 63.8%

OB(O)c1ccccc1
inactive: DU-145 prostate 111% | MALME-3M melanoma 102% | MDA-MB-231 breast 114% | RXF 393 renal 123% | SF-268 CNS 106% | SF-295 CNS 97.7% | SF-539 CNS 106% | UACC-257 melanoma 99.4% | M14 melanoma 108% | HCT-15 colon 102% | HT29 colon 101% | SNB-75 CNS 101% | SNB-19 CNS 114% | U251 CNS 101% | PC-3 prostate 101% | SK-MEL-5 melanoma 113% | UACC-62 melanoma 109% | LOX IMVI melanoma 101% | SK-MEL-28 melanoma 117%

O=C(Nc1ccccc1O)c1ccc(NS(=O)(=O)c2cccc3cccnc23)cc1
inactive: DU-145 prostate 49.1% | K-562 leukemia 23.8% | MDA-MB-231 breast 64% | RXF 393 renal 69.8% | SF-268 CNS 44% | SF-295 CNS 62.9% | SF-539 CNS 41.4% | UACC-257 melanoma 26.8% | M14 melanoma 41.1% | HCT-15 colon 63.9% | HT29 colon 39.9% | SNB-75 CNS 48.5% | SNB-19 CNS 67.9% | U251 CNS 46.5% | PC-3 prostate 59% | UACC-62 melanoma 23.1% | SK-MEL-28 melanoma 37.6%

O=C1NC(=O)C(CSc2ccccc2)(c2ccccc2)N1 (stereo not given)
inactive: DU-145 prostate 123% | K-562 leukemia 104% | MDA-MB-231 breast 104% | RXF 393 renal 103% | SF-268 CNS 123% | SF-539 CNS 113% | UACC-257 melanoma 93.6% | M14 melanoma 105% | HCT-15 colon 119% | SNB-75 CNS 83.9% | SNB-19 CNS 113% | U251 CNS 96.7% | PC-3 prostate 88.9% | SK-MEL-5 melanoma 92.6% | UACC-62 melanoma 101% | LOX IMVI melanoma 89.6% | SK-MEL-28 melanoma 112%
